{
  "source": "the antibiotic and cytotoxicity screens of Wong et al. (2023)",
  "note": "Out of some 39,000 compounds screened, about 1,500 (3.8%) were called active. The list comes from a sample in which actives are over-represented; it also holds similar structures and randomly drawn compounds.",
  "data": [
    {"test_system": "HSkMC (human skeletal muscle cells)", "assay": "cytotoxicity call (relative viability < 0.9)", "conditions": "10 µM", "values": [
      {"smiles": "C[C@@H]1CN([C@@H](C)CO)C(=O)c2cc(NC(=O)Nc3ccccc3)ccc2O[C@@H](C)CCCCO[C@H]1CN(C)C(=O)Nc1cccc2ccccc12", "cytotoxicity call": "inactive"},
      {"smiles": "C[C@@H]1CN([C@@H](C)CO)S(=O)(=O)c2ccc(-c3cccnc3)cc2O[C@H]1CN(C)CC1CCOCC1", "cytotoxicity call": "inactive"},
      {"smiles": "COc1ccc([Si](C)(C)[C@H]2[C@H](CC(=O)N3Cc4ccccc4C[C@H]3CO)O[C@@]3(C(=O)N(Cc4cccc(I)c4)c4ccccc43)[C@@H]2C)cc1", "cytotoxicity call": "inactive"},
      {"smiles": "Cc1ccc(-c2ccc3c(c2)O[C@H](CN(C)C(=O)Nc2ccc(C(F)(F)F)cc2)[C@H](C)CN([C@H](C)CO)S3(=O)=O)cc1", "cytotoxicity call": "inactive"},
      {"smiles": "C[C@H](CO)N1C[C@H](C)[C@H](CN(C)Cc2ccc(-c3ccccc3)cc2)Oc2ccc(NC(=O)Nc3ccccc3)cc2CC1=O", "cytotoxicity call": "inactive"},
      {"smiles": "C[C@@H]1CN([C@@H](C)CO)C(=O)Cc2cc(NS(=O)(=O)c3ccc(F)cc3)ccc2O[C@H]1CN(C)S(=O)(=O)c1cn(C)cn1", "cytotoxicity call": "inactive"},
      {"smiles": "COc1ccc2c3c([nH]c2c1)[C@H](CO)N(Cc1ccc(cc1)Cl)C[C@]13CN(CCc2ccccc2)C1", "cytotoxicity call": "active"},
      {"smiles": "Cn1cnc(S(=O)(=O)N2C[C@@H](O)COC[C@H]3O[C@H](CC(=O)NC4CCC4)CC[C@@H]32)c1", "cytotoxicity call": "inactive"},
      {"smiles": "COc1ccc(S(=O)(=O)Nc2ccc3c(c2)C(=O)N([C@H](C)CO)C[C@H](C)[C@@H](CN(C)Cc2ccc(C(F)(F)F)cc2)OCCCC[C@@H](C)O3)cc1", "cytotoxicity call": "active"},
      {"smiles": "Nc1nonc1/C(=N/O)N1CCCCC1", "cytotoxicity call": "inactive"},
      {"smiles": "C[C@H](CO)N1C[C@H](C)[C@H](CN(C)Cc2ccc3c(c2)OCO3)OCCCC[C@H](C)Oc2ccc(NC(=O)Cc3ccccc3)cc2C1=O", "cytotoxicity call": "inactive"},
      {"smiles": "OC[C@@H]1CC[C@@H]2O[C@H](CCc3ccc(C#CCc4ccccc4)cc3)[C@H](n3cc(-c4ccccc4)nn3)C[C@@H]2O1", "cytotoxicity call": "inactive"},
      {"smiles": "CO[C@@H]1CN(C)C(=O)c2ccc(NS(=O)(=O)c3cn(C)cn3)cc2OC[C@H](C)N(Cc2cccc(F)c2)C[C@@H]1C", "cytotoxicity call": "inactive"},
      {"smiles": "C[C@@H]1CN([C@@H](C)CO)C(=O)Cc2cc(NC(=O)Nc3ccc(F)cc3)ccc2O[C@@H]1CN(C)CC1CCCCC1", "cytotoxicity call": "inactive"},
      {"smiles": "C[C@@H]1CN([C@H](C)CO)S(=O)(=O)c2ccc(C3=CCCC3)cc2O[C@H]1CN(C)S(=O)(=O)c1cn(C)cn1", "cytotoxicity call": "inactive"},
      {"smiles": "COCCNC(=O)C[C@H]1CC[C@H]2[C@@H](COC[C@@H](O)CN2C(=O)Nc2ccc3c(c2)OCO3)O1", "cytotoxicity call": "inactive"},
      {"smiles": "CC(C)NC(=O)N(C)C[C@@H]1Oc2ccc(NS(=O)(=O)c3ccc(F)cc3)cc2CC(=O)N([C@H](C)CO)C[C@@H]1C", "cytotoxicity call": "inactive"},
      {"smiles": "COc1ccc(NC(=O)N(C)C[C@H]2OCCCC[C@@H](C)Oc3ccc(NC(=O)Nc4ccc5c(c4)OCO5)cc3C(=O)N([C@@H](C)CO)C[C@H]2C)cc1", "cytotoxicity call": "inactive"},
      {"smiles": "C[C@@H]1CN([C@@H](C)CO)C(=O)c2cccc(NS(C)(=O)=O)c2O[C@@H]1CN(C)S(C)(=O)=O", "cytotoxicity call": "inactive"},
      {"smiles": "C[C@H](CO)N1C[C@H](C)[C@@H](CN(C)C(=O)c2ccncc2)OCCCC[C@H](C)Oc2ccc(NS(C)(=O)=O)cc2C1=O", "cytotoxicity call": "inactive"},
      {"smiles": "O=C(C[C@H]1C[C@H]2c3cc(NS(=O)(=O)c4ccc(F)cc4)ccc3O[C@H]2[C@@H](CO)O1)N1CCCCC1", "cytotoxicity call": "inactive"},
      {"smiles": "COCCOC(=O)C1=C(C)NC(C)=C(C(=O)OCC=Cc2ccccc2)C1c1cccc([N+](=O)[O-])c1", "note": "(configuration not stated)", "cytotoxicity call": "inactive"},
      {"smiles": "C[C@@H]1CN([C@H](C)CO)C(=O)c2cccc(NC(=O)c3ccc(-c4nccs4)cc3)c2O[C@@H]1CN(C)C(=O)Nc1ccc(C(F)(F)F)cc1", "cytotoxicity call": "active"},
      {"smiles": "COCC#Cc1cnc2c(c1)C(=O)N([C@@H](C)CO)C[C@@H](C)[C@@H](CN(C)S(=O)(=O)c1ccccc1)O2", "cytotoxicity call": "inactive"},
      {"smiles": "COc1ccccc1CNC(=O)C[C@@H]1C[C@@H]2c3cc(NC(=O)Nc4ccc(C(F)(F)F)cc4)ccc3O[C@@H]2[C@@H](CO)O1", "cytotoxicity call": "inactive"},
      {"smiles": "CC1(C)OC(=O)C2(C(=O)O1)[C@@H](c1ccc(-c3ccc(-c4ccc(O)cc4)cc3)cc1)CC(=O)C[C@H]2c1ccccc1", "cytotoxicity call": "inactive"},
      {"smiles": "CN1C(=O)c2cc(NC(=O)Nc3ccccc3F)ccc2OC[C@@H]2O[C@H](CC(=O)NCc3ccc(-c4ccccc4)cc3)CC[C@H]21", "cytotoxicity call": "inactive"},
      {"smiles": "C[C@@H]1CCCCO[C@@H](CN(C)Cc2ccc(C(F)(F)F)cc2)[C@H](C)CN([C@@H](C)CO)C(=O)c2cc(NC(=O)Nc3ccc(C(F)(F)F)cc3)ccc2O1", "cytotoxicity call": "active"},
      {"smiles": "COc1ccc(NC(=O)N(C)C[C@@H]2OCCCC[C@H](C)Oc3ccc(NC(=O)CCC(F)(F)F)cc3C(=O)N([C@@H](C)CO)C[C@@H]2C)cc1", "cytotoxicity call": "inactive"},
      {"smiles": "C[C@@H]1CN([C@@H](C)CO)C(=O)c2c(c3ccccc3n2C)-c2ccccc2CO[C@H]1CN(C)Cc1ccccc1C(F)(F)F", "cytotoxicity call": "active"},
      {"smiles": "C[C@@H]1CN([C@@H](C)CO)C(=O)c2cc(NC(=O)Nc3cccc4ccccc34)ccc2O[C@@H](C)CCCCO[C@@H]1CN(C)Cc1ccc(C(=O)O)cc1", "cytotoxicity call": "inactive"},
      {"smiles": "C[C@@H]1CCCCO[C@H](CN(C)Cc2ccccc2)[C@H](C)CN([C@@H](C)CO)C(=O)c2cc(NC(=O)Nc3ccc(C(F)(F)F)cc3)ccc2O1", "cytotoxicity call": "active"},
      {"smiles": "Cc1cccc(C(=O)N2CCC[C@@H](Cn3cc(C(C)(C)N)nn3)C2)c1C", "cytotoxicity call": "inactive"},
      {"smiles": "O=C(Nc1cccc(C(F)(F)F)c1)c1ccc2ccccc2c1", "cytotoxicity call": "inactive"},
      {"smiles": "C[C@@H]1CCCCO[C@H](CN(C)Cc2ccc3c(c2)OCO3)[C@@H](C)CN([C@@H](C)CO)C(=O)c2cc(NC(=O)Nc3cccc4ccccc34)ccc2O1", "cytotoxicity call": "inactive"},
      {"smiles": "O=C(C[C@H]1C[C@H]2c3cc(NC(=O)c4ccc5c(c4)OCO5)ccc3O[C@H]2[C@@H](CO)O1)NCc1ccc(Oc2ccccc2)cc1", "cytotoxicity call": "inactive"},
      {"smiles": "C[C@@H]1CN([C@H](C)CO)C(=O)Cc2cc(NS(=O)(=O)c3cccs3)ccc2O[C@H]1CN(C)Cc1ccc(Cl)c(Cl)c1", "cytotoxicity call": "active"},
      {"smiles": "C[C@@H]1CN([C@@H](C)CO)C(=O)c2cc(NC(=O)c3ccncc3)ccc2O[C@@H](C)CCCCO[C@H]1CN(C)C(=O)Nc1ccccc1", "cytotoxicity call": "inactive"},
      {"smiles": "CNC1C(O)C(NC)C2OC3(O)C(=O)CC(C)OC3OC2C1O.Cl.Cl", "note": "(configuration not stated)", "cytotoxicity call": "inactive"},
      {"smiles": "COc1ccc(CN(C)C[C@@H]2OCCCC[C@H](C)Oc3ccc(NC(=O)C4CCCCC4)cc3C(=O)N([C@@H](C)CO)C[C@@H]2C)cc1", "cytotoxicity call": "inactive"},
      {"smiles": "O=C(O)c1ccc(C(=O)O)nc1", "cytotoxicity call": "inactive"},
      {"smiles": "C[C@@H]1CN([C@H](C)CO)C(=O)c2cc(NS(=O)(=O)c3ccccc3)ccc2O[C@H]1CN(C)Cc1ccc(-c2ccccc2)cc1", "cytotoxicity call": "inactive"},
      {"smiles": "CNC[C@H]1Oc2ccc(NS(=O)(=O)c3cn(C)cn3)cc2CC(=O)N([C@@H](C)CO)C[C@@H]1C", "cytotoxicity call": "inactive"},
      {"smiles": "C[C@@H]1CCCCO[C@H](CN(C)C(=O)NC2CCCCC2)[C@@H](C)CN([C@@H](C)CO)C(=O)c2cc(NC(=O)C3CCCCC3)ccc2O1", "cytotoxicity call": "inactive"},
      {"smiles": "Cc1ccc(S(=O)(=O)Nc2ccc3c(c2)C(=O)N([C@H](C)CO)C[C@@H](C)[C@H](CN(C)Cc2ccc(-c4ccccc4)cc2)O3)cc1", "cytotoxicity call": "inactive"},
      {"smiles": "COc1ccc(NC(=O)Nc2ccc3c(c2)CC(=O)N([C@@H](C)CO)C[C@H](C)[C@H](CN(C)Cc2ccc(-c4ccccc4)cc2)O3)cc1", "cytotoxicity call": "inactive"},
      {"smiles": "C[C@H]1CN([C@@H](C)CO)C(=O)Cc2cc(NC(=O)Nc3ccccc3)ccc2O[C@H]1CN(C)Cc1ccc(-c2ccccc2)cc1", "cytotoxicity call": "inactive"},
      {"smiles": "C[C@H]1CN([C@@H](C)CO)C(=O)c2cccc(NC(=O)Nc3ccc(C(F)(F)F)cc3)c2O[C@H]1CN(C)Cc1ccc2c(c1)OCO2", "cytotoxicity call": "inactive"},
      {"smiles": "Cc1[nH]c(/C=C2\\C(=O)Nc3ccc(S(=O)(=O)Cc4c(Cl)cccc4Cl)cc32)c(C)c1C(=O)N1CCC[C@@H]1CN1CCCC1", "cytotoxicity call": "active"},
      {"smiles": "C[C@@H]1CN([C@H](C)CO)C(=O)c2ccccc2-c2ccccc2CO[C@@H]1CN(C)C(=O)Nc1cccc(Cl)c1Cl", "cytotoxicity call": "inactive"},
      {"smiles": "CCC(C)n1ncn(-c2ccc(N3CCN(c4ccc(OCC5COC(Cn6cncn6)(c6ccc(Cl)cc6Cl)O5)cc4)CC3)cc2)c1=O.Cl.Cl", "note": "(configuration not stated)", "cytotoxicity call": "inactive"},
      {"smiles": "Cc1ccc(S(=O)(=O)N2C[C@@H](O)COC[C@H]3O[C@@H](CC(=O)N[C@@H]4CCN(Cc5ccccc5)C4)CC[C@@H]32)cc1", "cytotoxicity call": "inactive"},
      {"smiles": "C[C@H](CO)N1C[C@H](C)[C@@H](CN(C)Cc2ccc(Cl)c(Cl)c2)Oc2c(NC(=O)c3ccc(-c4nccs4)cc3)cccc2C1=O", "cytotoxicity call": "inactive"},
      {"smiles": "COc1ccc(S(=O)(=O)Nc2ccc3c(c2)CC(=O)N([C@H](C)CO)C[C@H](C)[C@@H](CN(C)Cc2ccc(Cl)c(Cl)c2)O3)cc1", "cytotoxicity call": "inactive"},
      {"smiles": "O=C(C[C@H]1CC[C@@H](NC(=O)Cc2ccccn2)[C@H](CO)O1)NCCCN1CCOCC1", "cytotoxicity call": "inactive"},
      {"smiles": "C[C@@H]1CN([C@@H](C)CO)C(=O)Cc2cc(NC(=O)Nc3ccc(C(F)(F)F)cc3)ccc2O[C@@H]1CN(C)C(=O)Nc1cccc2ccccc12", "cytotoxicity call": "active"},
      {"smiles": "COc1cccc(CNC(=O)c2cc3c(c(-c4cccc(-c5cccc(C#N)c5)c4)n2)[C@@H](CCO)N([S@](=O)C(C)(C)C)C3)c1", "cytotoxicity call": "inactive"},
      {"smiles": "C[C@H](CO)N1C[C@H](C)[C@H](CN(C)S(=O)(=O)c2ccccc2)Oc2c(NC(=O)C3CCOCC3)cccc2C1=O", "cytotoxicity call": "inactive"},
      {"smiles": "C[C@H]1CN([C@@H](C)CO)C(=O)c2ccccc2-c2ccccc2CO[C@H]1CN(C)Cc1ccc(Cl)c(Cl)c1", "cytotoxicity call": "active"},
      {"smiles": "C[C@@H]1CN([C@H](C)CO)C(=O)Cc2cc(NC(=O)Nc3ccc(C(F)(F)F)cc3)ccc2O[C@@H]1CN(C)Cc1ccc2c(c1)OCO2", "cytotoxicity call": "active"},
      {"smiles": "C=C(NC(=O)C(=C)NC(=O)c1csc(C2=N[C@H]3c4csc(n4)[C@H]4NC(=O)c5csc(n5)[C@H](C(C)(O)[C@@H](C)O)NC(=O)[C@H]5CSC(=N5)C(=CC)NC(=O)[C@H]([C@@H](C)O)NC(=O)c5csc(n5)[C@]3(CC2)NC(=O)[C@H](C)NC(=O)C(=C)NC(=O)[C@H](C)NC(=O)[C@H]([C@H](C)CC)N[C@@H]2C=Cc3c([C@H](C)O)cc(nc3[C@H]2O)C(=O)O[C@@H]4C)n1)C(N)=O", "note": "(some centres not stated)", "cytotoxicity call": "active"},
      {"smiles": "C[C@H](CO)N1C[C@H](C)[C@@H](CN(C)S(=O)(=O)c2cn(C)cn2)OCc2ccccc2-c2ccccc2C1=O", "cytotoxicity call": "inactive"},
      {"smiles": "COc1cccc(S(=O)(=O)N(C)C[C@@H]2Oc3ncc(C#CCN(C)C)cc3C(=O)N([C@@H](C)CO)C[C@@H]2C)c1", "cytotoxicity call": "inactive"},
      {"smiles": "C[C@@H]1CCCCO[C@@H](CN(C)Cc2ccccc2)[C@H](C)CN([C@@H](C)CO)C(=O)c2cc(NC(=O)Cc3ccccc3)ccc2O1", "cytotoxicity call": "inactive"},
      {"smiles": "C[C@H]1CN([C@@H](C)CO)C(=O)c2cccc(NS(=O)(=O)c3cn(C)cn3)c2O[C@@H]1CN(C)CC1CCCCC1", "cytotoxicity call": "inactive"},
      {"smiles": "CC(C)=CCCC(C)(O)C1CC=C(C)CC1", "note": "(configuration not stated)", "cytotoxicity call": "active"},
      {"smiles": "Clc1ccccc1C(c1ccccc1)(c1ccccc1)n1ccnc1", "cytotoxicity call": "active"}
    ]}
  ]
}
